Results filed as inconclusive are left out. Calls of active or inactive are those of the source. How the source made its calls: active means hit-call score of the fitted dose curve at least 0.9, where 1 is the maximum; inconclusive means response in the unintended direction; inactive means score below 0.9.
Key:
[1] = ATG_XTT_Cytotoxicity: Cytotoxicity Assessment in the Attagene TRANS-FACTORIAL HepG2 Assay (AID 2283584)
Outline: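 XTT readout of cell number in transfected HepG2 cells, 24 h post-dosing; DMSO serves as negative control and baseline, with activity taken as loss of viability signal.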

[2] = target: Cellular tumor antigen p53 (Homo sapiens) (UniProt P04637); assay: TOX21_p53_BLA_p2_ratio: Tox21 HCT-116 p53 Agonism Beta-lactamase Assay, Ratio, Phase 2 (AID 2283592)
Outline: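 In this cell-based reporter format, HCT116 cells were dosed with chemicals delivered from DMSO by 217-fold dilution and incubated 16 h at 37C. Emission at 460 and 530 nm after 2 h CCF4-AM loading provided the ratio, fitted upward versus DMSO.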

[3] = TOX21_p53_BLA_p3_viability: Viability Assessment in the Tox21 HCT-116 p53 Agonism Beta-lactamase Assay, Phase 3 (AID 2283593);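 further: cells exposed to compound for 16 h before reading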
Outline: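 Cellular ATP was quantified by CellTiter-Glo luminescence, read after 30 min at room temperature. Beforehand, HCT116 cells (4000/well) received compound 5 h post-seeding, 217-fold diluted from DMSO, then incubated 16 h at 37C.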

[4] = target: Cellular tumor antigen p53 (Homo sapiens) (UniProt P04637); assay: TOX21_p53_BLA_p3_ratio: Tox21 HCT-116 p53 Agonism Beta-lactamase Assay, Ratio, Phase 3 (AID 2283596)
Outline: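 HCT116 p53-bla cells (4000/well) given compound in DMSO (217-fold dilution) after 5 h, incubated 16 h at 37C. CCF4-AM substrate 2 h at room temperature; 460/530 nm emission ratio, gain fitted against DMSO.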

[5] = TOX21_p53_BLA_p4_viability: Viability Assessment in the Tox21 HCT-116 p53 Agonism Beta-lactamase Assay, Phase 4 (AID 2283597);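 further: hits lower the luminescence signal meaning cytotoxicity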
Outline: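 We seeded HCT116 p53 reporter cells at 4000/well and waited 5 h. We then added compounds in DMSO at a 217-fold dilution and incubated for 16 h. Viability was read as CellTiter-Glo luminescence after 30 min at RT.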

[6] = TOX21_p53_BLA_p5_viability: Viability Assessment in the Tox21 HCT-116 p53 Agonism Beta-lactamase Assay, Phase 5 (AID 2283600)
Outline: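 Compounds, pinned from DMSO at 217-fold dilution, were left on the cells for 16 h. The viability endpoint was ATP content measured by CellTiter-Glo luminescence, where falling signal reflects cytotoxicity.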

[7] = target: Cellular tumor antigen p53 (Homo sapiens) (UniProt P04637); assay: TOX21_p53_BLA_p4_ratio: Tox21 HCT-116 p53 Agonism Beta-lactamase Assay, Ratio, Phase 4 (AID 2283601)
Outline: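 Signal is the blue/green (460nm/530nm) ratio of cleaved versus uncleaved CCF4-AM substrate, read after 2 h substrate loading. Cells were HCT116 carrying the p53-responsive beta-lactamase reporter, dosed 16 h at 37C, 5% CO2; CellTiter-Glo measured in parallel.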

[8] = TOX21_p53_BLA_p2_viability: Viability Assessment in the Tox21 HCT-116 p53 Agonism Beta-lactamase Assay, Phase 2 (AID 2283591);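 further: compound exposure lasted 16 h at 37 °C; actives lower the ATP signal meaning cytotoxicity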
Outline: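 Cytotoxicity readout: CellTiter-Glo ATP luminescence, 30 min at room temperature, after the beta-lactamase read. Cells were HCT116 exposed 16 h at 37C to compounds pin-transferred at 217-fold dilution from DMSO stocks.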

[9] = target: Cellular tumor antigen p53 (Homo sapiens) (UniProt P04637); assay: TOX21_p53_BLA_p5_ratio: Tox21 HCT-116 p53 Agonism Beta-lactamase Assay, Ratio, Phase 5 (AID 2283599)
Outline: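 Beta-lactamase reporter ratio (blue 460 nm over green 530 nm, 405 nm excitation) after 2 h CCF4-AM loading, in HCT-116 cells exposed 16 h at 37 C to compounds pinned at 217-fold dilution. Increases relative to DMSO baseline scored.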

Measured: outcome

Sequence of Cellular tumor antigen p53 (Homo sapiens) (P04637 whole entry, looked up): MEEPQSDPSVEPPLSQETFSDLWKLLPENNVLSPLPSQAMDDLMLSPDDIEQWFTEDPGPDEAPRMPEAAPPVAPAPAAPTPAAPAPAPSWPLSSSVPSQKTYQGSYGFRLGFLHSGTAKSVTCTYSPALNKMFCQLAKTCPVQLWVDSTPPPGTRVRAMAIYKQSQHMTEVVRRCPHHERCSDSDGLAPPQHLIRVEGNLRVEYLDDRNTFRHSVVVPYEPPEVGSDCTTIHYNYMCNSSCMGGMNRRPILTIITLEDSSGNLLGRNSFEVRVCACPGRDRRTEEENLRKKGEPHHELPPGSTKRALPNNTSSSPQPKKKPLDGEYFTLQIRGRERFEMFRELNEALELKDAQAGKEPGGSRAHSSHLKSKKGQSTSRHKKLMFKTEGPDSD

ClCCCl
not listed: [8] | [9]
inactive: all other assays above

Cc1ccccc1C=O
not listed: [2] | [6]
inactive: all other assays above

CCCCc1ccc(N)cc1
not listed: [2] | [6]
inactive: all other assays above

NCCOCCO
not listed: [6] | [8]
inactive: all other assays above

Reference: PubChem BioAssay (EPA / NIEHS)
